# Test results from PubChem BioAssay AID504428 (National Center for Advancing Translational Sciences (NCATS), 2011).
# This is one part of the list. A call without a number means that no potency is given here. Activity calls are given as the source filed them.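 The calls were made as follows: active = compounds that inhibited Clk3 enough in the ten-dose series to give a half-maximal potency; inactive = the rest.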
# Biological target: Dual specificity protein kinase CLK3 (Homo sapiens) (UniProt P49761)
# Sequence (P49761 whole entry, looked up): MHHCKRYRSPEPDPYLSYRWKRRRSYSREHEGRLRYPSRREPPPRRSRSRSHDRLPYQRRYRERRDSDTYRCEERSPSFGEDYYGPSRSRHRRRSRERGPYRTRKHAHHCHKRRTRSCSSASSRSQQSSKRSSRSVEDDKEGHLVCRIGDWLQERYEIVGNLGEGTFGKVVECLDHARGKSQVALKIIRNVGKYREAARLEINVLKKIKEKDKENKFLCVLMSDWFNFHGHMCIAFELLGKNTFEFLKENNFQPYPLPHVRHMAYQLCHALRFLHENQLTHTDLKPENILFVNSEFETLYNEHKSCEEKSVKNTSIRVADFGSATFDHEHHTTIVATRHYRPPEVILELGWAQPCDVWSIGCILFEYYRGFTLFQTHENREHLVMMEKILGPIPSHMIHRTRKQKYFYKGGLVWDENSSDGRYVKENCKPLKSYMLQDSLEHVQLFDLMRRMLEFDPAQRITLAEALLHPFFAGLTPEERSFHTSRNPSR
# Assay: Kinase Inhibition Study on Inhibitors of CDC-like Kinase 3 (Reaction Biology data)
# Details: recombinant CLK3 kinase assay, 10 uM ATP
# Description: NIH Molecular Libraries Probe Production Centers Network [MLPCN] NIH Chemical Genomics Center [NCGC] MLPCN Grant: 1R03MH084827-01 Assay Submitter (PI): Tom Misteli NCGC Assay Overview: Alternative splicing of pre-mRNAs plays a major role in the regulation of eukaryotic gene expression. Alternative splicing is now thought to be one of the primary reasons for the complexity of higher organisms leading to an average of three protein isoforms per gene. Aberrant splicing can lead to a number of diseases and is known to play a role in rare genetic diseases such as progeria syndrome. Hutchinson-Gilford Progeria Syndrome (HGPS) is a pediatric premature aging disease caused by a spontaneous mutation in the lamin A/C (LMNA) gene due to a single point mutation in the lamin A gene effecting 1 in 4 million people. To identify both specific splicing modulators of the lamin A gene as well as general splicing modulators, a cell-based HTS assay was developed using a minigene reporter system (AIDs, 1459 & 1487). […] This AID summarizes the characterization of lead compounds in Clk3.
# All kinase reactions were performed using 10 uM ATP in the assay. 100% activity was taken from kinase reactions with DMSO alone (the vehicle used for compound stock solutions).
Compound,Potency,outcome
CC(Nc1ncnc2ccc(-c3ccc4c(c3)OCO4)cc12)c1ccco1 (centres undefined),15 µM (active),–
c1coc(CCNc2ncnc3ccc(-c4ccc5c(c4)OCO5)cc23)c1,2.02 µM (active),–
CN(Cc1cncn1C)c1ncnc2ccc(-c3ccc4c(c3)OCO4)cc12,–,inactive
c1nc(N2CCOCC2)c2cc(-c3ccc4c(c3)OCO4)ccc2n1,–,inactive
